In PubChem BioAssay:

test system: wheat germ agglutinin (Triticum aestivum), Alexa647-labelled; assay: wheat germ agglutinin binders on compound microarrays, profiling panel, artefact control for SMM control-protein annotation, biochemical, small-molecule microarray, 635/667 nm fluorescence (AID 1140); details: WGA-A647 binding, 635 nm fluorescence, higher = more signal;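 also: score merges 667 nm feature emission with signal to noise over triplicate slides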

Question: With `CC(=O)C[C@H](O)[C@@H](NC(=O)OC(C)(C)C)C(C)C` as the compound, how does the composite z-score read?
Answer: Its composite z-score is -0.644.

Question: With `CO[C@H]1O[C@H](CO)[C@@H](OC(=O)Nc2ccc(C#N)cc2)[C@H](OC(=O)c2cc3ccccc3[nH]2)[C@H]1OC(=O)c1cc2ccccc2[nH]1` as the compound, how does the composite z-score read?
Answer: Its composite z-score is 0.955.

Question: For `CO[C@@H]1COC(=O)[C@@H]2CCCN2C(=O)[C@@H](C)COC(=O)[C@H](COCc2ccccc2)NC(=O)CC=C[C@H]1C`, which composite z-score is on record?
Answer: The composite z-score was -0.07.

Question: For `COc1ccc(O[C@H]2C=C[C@@H](c3ccccc3)O[C@@H]2COC(=O)CCC(C)=NO[C@H](C)c2cn([C@@H]3COC[C@H]3O)nn2)cc1`, which composite z-score is on record?
Answer: Its composite z-score is -0.151.

Question: For `CC(CCC(=O)OC[C@H]1O[C@H](C#Cc2ccccc2)C=C[C@@H]1Oc1ccc(C)cc1)=NO[C@@H](C)c1cn([C@H](CO)Cc2ccccc2)nn1`, which composite z-score is on record?
Answer: The composite z-score was 0.587.

Question: How did the composite z-score turn out when `CO[C@H]1COC(=O)[C@H](C)COC(=O)CC=C[C@@H](C)[C@H](OC)COC(=O)CC=C[C@@H]1C` was run?
Answer: Its composite z-score is -0.531.

Question: For `CCc1cccc(NC(=O)O[C@H]2[C@H](OC(=O)Nc3ccc4c(c3)OCO4)[C@@H](OC(=O)Nc3ccc4c(c3)OCO4)[C@@H](OC)O[C@@H]2CO)c1`, which composite z-score is on record?
Answer: The composite z-score was 0.809.

Question: For `CCOC(=O)C[C@H]1[C@H](OC(=O)c2cc3ccccc3oc2=O)[C@@H](NC(=O)c2ccc3ccccc3n2)c2cc(OCCCO)ccc2N1C(=O)c1ccccc1`, which composite z-score is on record?
Answer: Its composite z-score is 0.354.

Question: How did the composite z-score turn out when `CCN1C(=O)[C@H]2[C@H]3[C@H](O)[C@H](O)CC(=NOCC=C(C)CCC=C(C)C)[C@H]3CC[C@H]2C1=O` was run?
Answer: The composite z-score was -0.207.

Question: Which composite z-score does the source give for `O=C1[C@H]2[C@H]3[C@H](O)[C@H](O)CC(=NOCc4ccccc4)[C@@H]3CC[C@H]2C(=O)N1C1CCCCC1` here?
Answer: Its composite z-score is -0.0558.

Question: How did the composite z-score turn out when `CC(C)=CCCC(C)=CCON=C1[C@H]2CCn3c(=O)n(Cc4cc5c(cc4Cl)OCO5)c(=O)n3[C@H]2[C@H](O)[C@@H]2O[C@H]12` was run?
Answer: The composite z-score was -0.0863.

Question: Which composite z-score does the source give for `CCCNC(=O)OC[C@H]1O[C@H](CCON=C[C@@H](OC)[C@H](C)C=CCC(=O)OC)C=C[C@@H]1Oc1ccc(OC)cc1` here?
Answer: The composite z-score was 0.183.

Question: `COC(=O)[C@H](C)NC(=O)[C@@H](C)CO` was tested. Which composite z-score did it give?
Answer: The composite z-score was 1.

Question: `C=CCOC(=O)[C@H]1[C@@H]2C(=O)O[C@@H](c3ccccc3)[C@@H](c3ccccc3)N2[C@@H](c2ccc(OCCOC(=O)[C@H]3C[C@H]4C(=O)N5CCC[C@H]5C(=O)N4[C@H]3c3cccc(OCCO)c3)cc2)[C@]12C(=O)Nc1ccc(I)cc12` was tested. Which composite z-score did it give?
Answer: Its composite z-score is 1.5.

Question: How did the composite z-score turn out when `CCCCC(=C=CC[C@H](O)c1ccccc1OCCO)C[C@H](O)COCc1ccccc1` was run?
Answer: Its composite z-score is -0.142.

Question: `COc1ccc(-c2ccc3c(n2)CCCN3CC(O)CN2CCCc3nc(C)c(C)cc32)cc1` (configuration not stated) was tested. Which composite z-score did it give?
Answer: The composite z-score was 1.03.

Question: For `C[C@H]1Cc2c(-c3ccccc3)nc3c(c2CO1)CN(CCOc1ccccc1)CC3`, which composite z-score is on record?
Answer: Its composite z-score is 0.253.
